Screens as filed in PubChem.
Only some compounds are listed: those with a hit (about 0.97% of all), similar ones and a draw of the others.
RecA intein inh – blocks M. tuberculosis RecA intein splicing | cell-free RecA intein splicing, fluorescence | AID 2221 | P9WHJ3 | inhibition, % (test concentration not listed) | hit rate 0.75% among 290,000; in the data active means inhibition above about 30%;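 further: 0% = vehicle wells and 100% = reference inhibitor control wells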
Mtb betalactam – beta-lactam sensitization of Mtb H37Rv; AID 434955; M. tuberculosis H37Rv growth with meropenem, percent inhibition; inhibition, % at 25 µM; hit rate 0.27% among 330,000; call rule not given here;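 further: growth measured after seven days incubation then overnight dye step; 0% = bacteria only wells and 100% = bacteria with antibiotic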
Rv3671c protease – Rv3671c (M. tuberculosis) protease inhibition. P9WHR9. inhibition, % at 5.96 µM. hit rate 0.048% among 320,000. AID 2606; in the data active means inhibition above about 38%;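 further: extracellular domain of Rv3671c used as enzyme; 0% = enzyme with DMSO and 100% = no enzyme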
UGM FP inh – blocks M. tuberculosis UGM enzyme; P9WIQ1; AID 504406; inhibition, % at 10 µM; purified UGM, fluorescence polarization probe displacement; hit rate 0.06% among 320,000; in the data active means inhibition above about 10%, passing the limit was not always enough
MazEF act – increases E. coli MazEF RNase cleavage of RNA | P0AE70 | FAM/BHQ RNA-DNA oligo cleavage fluorescence, 5 h | activation, % at 20 µM | hit rate 0.32% among 350,000 | AID 504720; in the data active means activation above about 50%
TcdB GH inh – inhibitors of Clostridioides difficile toxin B glycohydrolase | inhibition, % at 9.99 µM | TcdB glycohydrolase enzymatic assay, plate reader | P18177 | AID 652162 | hit rate 0.24% among 350,000; in the data active means inhibition above about 10%
The depositor's hits bear a star; / = no result given; + = active, no number.

SMILES | RecA intein inh | Mtb betalactam | Rv3671c protease | UGM FP inh | MazEF act | TcdB GH inh
CC(=O)Nc1ccc(N(C(=O)c2ccco2)C(C(=O)NC2CCCC2)c2cccs2)cc1 (configuration not stated) | 1 | -7 | 5 | 2 | 3 | 13*
COc1ccc(N(C(=O)c2ccco2)C(C(=O)NC2CCCCC2)c2cccs2)cc1OC (configuration not stated) | 3 | -7 | -5 | 0 | 2 | /
Cc1nc(NC(=O)/C=C/c2ccc(Cl)cc2Cl)sc1C(=O)N(C)C | 2 | -7 | 3 | -1 | 79* | 0
Cc1ccc(S(=O)(=O)NC(Cc2ccccc2)C(=O)NN)cc1 (configuration not stated) | -2 | -14 | -7 | 3 | -1 | -3
O=[N+]([O-])c1ccc(C=CC=Cc2ccccc2)cc1 | / | / | / | / | 68* | 1
COc1ccc(N=Nc2cc(OC)c(N)cc2OC)cc1 | / | / | / | / | 9 | 10*
CCCNC(=O)N[C@H]1CC[C@H](CC(=O)NCCc2ccccc2)O[C@@H]1CO | / | / | / | / | / | -1
Cc1sc2ncnc(SCC(=O)N3c4ccccc4Sc4ccc(Cl)cc43)c2c1C | 1 | 7 | 11 | 5 | -8 | 2
Cc1[nH]c2ccccc2c1C(=O)/C=C/c1ccccc1Cl | 4 | -2 | -27 | -2 | 51* | 2
CCN1/C(=C/c2ccc3cc(C)ccc3[n+]2CC)Sc2cc(C)c(C)cc21 | / | / | / | / | 71* | -6
CCCc1[nH]nc2c1C(c1ccc(OC(=O)N3CCOCC3)c(OC)c1)C(C#N)=C(N)O2 (configuration not stated) | 42* | 3 | 8 | -1 | 13 | /
O=[N+]([O-])c1ccc(N2CCCC2)c2ncccc12 | 3 | 0 | -2 | -2 | 101* | 1
Cc1cccc(OCC(=O)Oc2ccc(Cl)cc2)c1 | 34* | -6 | 7 | 3 | 2 | 1
CO[C@@H](CN(C)C(=O)c1ccccc1F)[C@@H](C)CN([C@@H](C)CO)S(=O)(=O)c1ccc(F)cc1 | / | / | / | / | / | 1
Cc1cc(C(=O)N/N=C/c2ccc(-c3cccc(Cl)c3Cl)o2)n[nH]1 | -1 | 1 | -6 | -1 | 51* | /
CCc1ccc(NC(=O)c2cc(C)on2)cc1 | 2 | -11 | -2 | 1 | 0 | 11*
O=C(O)c1cc(-c2ccc(/C=C3/SC(=S)N(Cc4ccccc4)C3=O)o2)ccc1Cl | / | / | / | / | -234 | -1
O=C1C(Cl)=C(N2CCCCCC2)C(=O)N1c1ccc(Br)cc1 | 17 | / | -5 | 2 | -63 | -1
CCn1c(COc2ccc(Cl)cc2)nnc1SC1CCc2ccccc2C1=O (configuration not stated) | 62* | 2 | 6 | -2 | -11 | 0
C[C@H]1CN([C@@H](C)CO)C(=O)Cc2cc(NC(=O)CCCCCC(=O)Nc3ccccc3N)ccc2O[C@H]1CN(C)C(=O)NC1CCCCC1 | / | / | / | / | / | 0
COc1ccc(CNc2nc3ccccc3n2C)c(OC)c1 | 0 | 20 | 4 | 4 | 3 | 1
O=C(C[C@@H]1CC[C@@H](NC(=O)c2ccncc2)[C@@H](CO)O1)NCCc1ccncc1 | / | / | / | / | / | 1
O=C(NCc1ccccc1)[C@@H]1[C@@H](CO)[C@@H]2Cn3c(ccc(/C=C/c4ccccc4)c3=O)[C@H]1N2CC1CC1 | / | / | / | / | / | -1
Cn1c(/C=N/Nc2nc3ccccc3[nH]2)nc2ccccc21 | 7 | 98 | -3 | 1 | 2 | 1
CN1C(=O)NC(c2ccc(O)cc2)C2=C1CN(c1ccc(O)cc1)C2=O (configuration not stated) | / | 2 | 0 | 0 | -21 | 19*
SMILES | RecA intein inh | Mtb betalactam | Rv3671c protease | UGM FP inh | MazEF act | TcdB GH inh
CC1=NN(c2ccccc2)C(=O)/C1=C/c1ccc(-c2ccc(C)c(C(=O)O)c2)o1 | 3 | 15 | -19 | 2 | 11 | 1
O=C(NCc1cccnc1)/C(=C/c1ccc(-c2ccc(Cl)cc2)o1)S(=O)(=O)c1ccccc1 | 35* | 99 | -15 | 2 | -5 | 4
CC1=CC2(O)OCCN(CCO)C2=CC1=O (configuration not stated) | 66* | -1 | -4 | 0 | 3 | -22
C[C@@H]1CN([C@@H](C)CO)C(=O)c2cccc(N(C)C)c2O[C@H]1CN(C)C(=O)Nc1ccc(C(F)(F)F)cc1 | / | / | / | / | / | 0
O=C(O)CC1S/C(=N/N=C/c2ccc(-c3ccc(Cl)cc3[N+](=O)[O-])o2)NC1=O (configuration not stated) | 70* | 5 | -23 | 5 | 12 | /
COc1ccc(N2C(=O)c3ccccc3C2=O)cc1 | 2 | 28 | -9 | -4 | 3 | -2
Cc1ccccc1S(=O)(=O)N1C[C@H](O)COC[C@H]2O[C@@H](CC(=O)NCCc3ccccc3)CC[C@@H]21 | / | / | / | / | / | 0
CCn1c(COc2ccc(Cl)cc2)nnc1SCc1ccc(C#N)cc1 | 0 | 21 | 1 | 1 | 0 | /
